L3MBTL1 inh: blocks human L3MBTL1; 230,000 compounds, 0.66% hits; Q9Y468; AlphaScreen L3MBTL1–H3K9me1 peptide binding; Potency, µM (series often up to 57.1 µM), for inactives: at the highest dose activity, negative = inhibition, actives largely listed as inhibitors; further: on the % scale 0 is the no-effect control and ±100 the full control effect; nearly all actives have a fitted effect of over 60% in size
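L3MBTL1 (50 nM) pre-complexed 30 min with biotinylated H3(1-15)K9me1 peptide (75 nM), then compounds added for 30 min at room temperature; AlphaScreen streptavidin donor/nickel chelate acceptor beads (10 ug/mL final) read after 30 min dark incubation.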
HP1b chromo inh: HP1-beta chromodomain-methylated histone interaction inhibition. P83916. AlphaScreen HP1-beta / biotin-H3K9me3 peptide binding. Potency, µM (doses to about 114 µM), for the others: top-dose activity change, negative = inhibition, usual class: inhibitors. 390,000 compounds, 0.56% hits; further: nearly all actives have a fitted effect of over 70% in size
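AlphaScreen: HP1-beta (50 nM) preformed 30 min with biotin-H3(1-18)K9me3 peptide (50 nM) in PBS pH 7.4, 0.01% Tween-20. Compound added for 30 min at RT, then streptavidin donor/nickel chelate acceptor beads (10 ug/mL) for 30 min.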
JMJD2A Tudor inh: blocks the human JMJD2A Tudor domain | O75164 | AlphaScreen JMJD2A-Tudor / H3K4me3 peptide binding | Potency, µM (top dose mostly 114 µM), for the others: at the highest dose activity change, negative = inhibition, usual class: inhibitors | 390,000 compounds, 4.4% hits | AID 504339; further: on the % scale 0 is the no-effect control and ±100 the full control effect; nearly all actives have a fitted effect of over 50% in size
BAZ2B inh: blocks human BAZ2B; Q9UIF8; 360,000 compounds, 4.4% hits; AlphaScreen BAZ2B-H3K14Ac peptide displacement; Potency, µM (top dose mostly 114 µM), for the others: top-dose activity change, negative = inhibition, actives largely listed as inhibitors; further: on the % scale 0 is the no-effect control and ±100 the full control effect; nearly all actives have a fitted effect of over 60% in size
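In this displacement format the biotinylated H3(5-23) peptide acetylated at Lys14 serves as ligand at 50 nM, with BAZ2B at 50 nM in PBS pH 7.4 containing 0.01% Tween-20. Donor and acceptor beads are 10 ug/mL final.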
Sfp PPTase inh: blocks B. subtilis Sfp PPTase activity; Q9F4F7; Biochemical Sfp PPTase activity, qHTS; Potency, µM, without a hit: largest response in the series, negative = inhibition, most hits filed as inhibitors; 310,000 compounds, 3.5% hits; AID 1490;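 further: the enzyme is Sfp with the accession as filed and its product quenches rhodamine fluorescence; 0% = enzyme reaction without inhibitor and -100% = no enzyme wells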
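With Hepes-Na pH 7.6 buffer containing 10 mM MgCl2, Sfp (15 nM) modified BHQ-2-YbbR (12.5 uM) using rhodamine-CoA (5 uM). Two reads 30 minutes apart at 525/598 nm yielded each well's rate.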
G9a block: inhibitors of human histone lysine methyltransferase G9a; Q96KQ7; G9a H3K9 monomethylation, AlphaScreen, 2 h; Potency, µM (series often up to 102 µM), for the others: at the top dose activity, negative = inhibition, most hits filed as inhibitors; 350,000 compounds, 8.8% hits; further: on the % scale 0 is the no-effect control and ±100 the full control effect; nearly all actives have a fitted effect of over 75% in size
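Using a bead-based AlphaScreen, monomethylated H3K9 product from 2 h room-temperature reactions (G9a 20 nM, peptide 500 nM, SAM 20 uM) was detected with 0.5 ug/mL rabbit anti-H3K9me1 antibody.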
Numbers without * were called inactive; ? = inconclusive; / = not tested or not shown; ! = not confirmed by another sample; [ ] = remark or other dose. In the library only some 12% were active in any assay of this set; here they are far more common. The call rests on the fitted dose curve; in most records, active means well fitted curve in the direction sought with a large enough effect; inconclusive means small, poorly fitted or top-dose-only effect, or another doubt; inactive means no such curve, though single readings can be large; an effect the other way counts as inactive or inconclusive. Potency means the concentration at half of the fitted maximal effect.

SMILES	L3MBTL1 inh	HP1b chromo inh	JMJD2A Tudor inh	BAZ2B inh	Sfp PPTase inh	G9a block
COc1ccc(C(CC(=O)NCc2ccccc2)Sc2n[nH]c(-c3ccccc3)n2)cc1 (stereo not given)	17%	43%	-9%	4%	9%	1%
COc1ccc(OC)c(CN2CCN(C(=O)c3ccc(F)cc3)CC2)c1	1%	?	25µM*	?	-9%	32µM*
COC(=O)CCc1sc(NC2CCCCC2)nc1-c1ccc(OC)cc1	-14%	?	?	?	-62%	13µM*
COc1ccc(NC(=O)CSCc2cnn(-c3ccccc3)c2-n2cccc2)cc1	/	55%	-7%	-39%	/	-13%[59 µM]
NC(=S)NCCC[C@H](N)C(=O)O	/	/	/	/	56µM*	1.7µM*!
CCCc1cc(=O)[nH]c(SCc2nc(-c3ccccc3)no2)n1	/	21%[57 µM]	-6%	-3%	/	-16%[59 µM]
CCOc1ccc(Br)cc1S(=O)(=O)Nc1ccccc1N1CCOCC1	-1%	45%	3%	-4%	-7%	12%[59 µM]
CN(C)c1ccc(/C=C2\CCCc3c2nc2ccccc2c3C(=O)O)cc1	/	11%	-17%	-23%	-27%	40µM*
O=C(NCc1nnc(SCC(=O)N2CCN(c3ccccc3)CC2)o1)c1ccc(F)cc1	/	63%	-11%	-25%	-18%	79µM*
COc1cc2c(cc1OC)C1=C(C#N)CN(CC(=O)O)CN1CC2	-1%	-24%	22µM*	79µM*	-12%	35µM*
Cc1ccc(NC2=Nc3ccccc3CS2)cc1	2%	13%	?	0%	-15%	10µM*
CS(=O)(=O)c1ccccc1-c1nnc(NC(=O)c2ccco2)o1	-1%	14%	20µM*	50µM*	/	14µM*
COc1cccc(CNC(=O)C(=O)NCC(c2ccco2)S(=O)(=O)c2ccccc2)c1 (stereo not given)	/	-4%	-18%	-5%	/	3%[59 µM]
COc1ccc(NC(=O)C(CC(=O)O)C(C)c2ccccc2)cc1 (stereo not given)	-11%	-17%	14µM*	7%	13%	-38%
Cc1ccc2c(CNCc3cccc(Cl)c3)c(C(=O)O)n(Cc3ccc(F)cc3Cl)c2c1	/	11%	-28%	-7%	/	-4%[59 µM]
Cc1ccccc1OCC(=O)Nc1c(C)ccc2nsnc12	/	42%	8%	-13%	/	6%[59 µM]
Cc1ccc(N2C(=O)[C@@H]3[C@H](C2=O)C2CCCN2[C@@H]3C(=O)c2ccccc2)cc1 (stereo not given in full)	-4%	12%	56µM*	?	56µM*	-2%[2.33 µM]
Cn1c(=O)c2c(nc(CN3CCc4ccccc4C3)n2CCCO)n(C)c1=O	/	39%	1%	-14%	12%	11µM*
CCOc1ccc(/C(O)=C2/C(=O)C(=O)N(CCOCCO)C2c2cccnc2)cc1 (stereo not given)	1%	12%	79µM*	-7%	22%	/
CC(C)Cn1c(=O)c2ccccc2n2c(CCC(=O)NCc3ccccc3Cl)nnc12	/	45%	7%	-3%	/	-1%[59 µM]
Cn1cc(/C=N/Nc2ccccc2)c2ccccc21	-10%	?	50µM*	40µM*	-3%	13µM*
COc1ccc(NC(=O)Cn2nc3c(cc2=O)CCCC3)cc1Cl	/	12%[57 µM]	-23%	-4%	/	2%[59 µM]
c1cc2c(cc1OCCNC1CCCC1)CCC2	-3%	/	/	56µM*	-24%	22µM*
COc1cccc2sc(NC(=O)CS(=O)(=O)c3ccc(C)cc3)nc12	/	18%	-11%	-8%	/	3%[59 µM]
CCOC(=O)c1c(NC(=S)Nc2ccc(OCC)cc2)sc2c1CCN(C)C2	-23%	-10%	-17%	?	16µM*	50µM*
SMILES	L3MBTL1 inh	HP1b chromo inh	JMJD2A Tudor inh	BAZ2B inh	Sfp PPTase inh	G9a block
COC(=O)[C@@]12CCCCN1[C@H](c1ccc(-c3ccc(F)cc3)cc1)[C@H]1C(=O)N(C)C(=O)[C@H]12	-1%	27%	-13%	/	/	/
C#CCOCCOCCOCCNc1nc(N2CCN(C(=O)[C@H]([C@@H](C)CC)n3cc([C@@H](N)CC(C)C)nn3)CC2)nc(N2CCN(C(=O)[C@H](CCCCN)n3cc([C@@H](N)CO)nn3)CC2)n1	-11%	30%	79µM*	79µM*	5%	?
COc1cc(NS(C)(=O)=O)ccc1Cc1c2ccccc2nc2ccccc12	/	/	/	/	-8%	/
Cc1cc[n+](-c2[nH]c(=O)sc2/C=N/NC([S-])=Nc2ccccc2)cc1	?	?	?	?	-21%	28µM*
CCOc1ccc(-n2c(C)cc(/C=N/N(C)C)c2C)cc1	-25%	-18%	45µM*	?	11%	45µM*
CCN(CC)c1ccc(CNc2nc3ccccc3n2C(C)C)cc1	-4%	3%	?	-31%	8%	?
Cc1ccc(/C=N/N2CCN(c3ccccn3)CC2)cc1	-11%	0%	-31%	-32%	-2%	?
Cc1c(Cl)c([N+](=O)[O-])nn1CC(=O)N1CCc2ccccc2C1	-9%	16%	-8%	-1%	-7%	26%[0.0925 µM]
CCOc1ccc(NC(=O)Cn2c(=O)n(CCc3ccccc3)c(=O)c3c4c(sc32)CCCC4)cc1	/	11%	-6%	1%	/	7%[59 µM]
COc1ccccc1CNC(=O)Cn1c(-c2cccs2)cc2cc(F)ccc21	/	45%	6%	0%	/	-3%[59 µM]
COc1ccc(-n2c(=O)c(C)nc3cnc(N(C)C)nc32)cc1	/	/	/	/	29%	5%[12.7 µM]
O=C(NCCc1csc(-c2cccnc2)n1)c1ccc(F)c(F)c1	/	5%[57 µM]	2%	-9%	/	-6%[59 µM]
CCn1cc(C(=O)NCCc2ccc(OC)c(OC)c2)c(=O)c2cc(S(=O)(=O)N3CCC(C)CC3)ccc21	/	28%	-25%	/	/	-26%[59 µM]
Nc1ccc(S(=O)(=O)NNC(=O)C(=O)NNc2ccccc2)cc1	3%	23%	-4%	-39%	0%	1.8µM*
Cc1ccc(-c2csc(-c3cc4c([nH]c3=O)CC(c3ccccc3)CC4=O)n2)cc1 (stereo not given)	/	15%	89µM*	79µM*	/	2.5µM*
COc1ccc(-c2csc(N3CCN(C(=O)c4ccco4)CC3)n2)cc1	-17%	?	?	?	-11%	45µM*
CCOC(=O)N1CCc2c(sc(NCc3cc(OC)c(OC)cc3OC)c2C(=O)Nc2ccc(OCC)cc2)C1	/	?	11µM*	?	/	3.2µM*
Cc1oc(-c2ccccc2)nc1CSc1nnc(C)n2c1cc1sccc12	/	24%	-15%	-16%	/	-35%[59 µM]

From PubChem
